In the supplement of paper PMC12067926 one finds relative growth data, which are given here for 40 molecules.

For this test, the system named is Carnobacterium 1 (Carnobacterium gallinarum). Kind of test: relative growth (AUC of 72 h growth curve relative to DMSO control, dAUC) (ratio); higher = more growth (less inhibition), active = hit call of the paper. The note with it: 20 µM. Here is the method: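 Environmental bacterial isolates (Iceland stream sediment and Silwood Park soil) and whole stream-sediment communities were grown in LB from a 1:100 dilution with each pesticide at 20 µM (1% DMSO). A600 was read hourly for 72 h and the area under a spline-fitted growth curve (AUC) was computed. dAUC is the mean AUC of 3 biological replicates divided by the mean AUC of the DMSO controls. Significance was tested by Dunnett's test against the DMSO control.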
Regarding `CN1COCN(Cc2cnc(Cl)s2)/C1=N\[N+](=O)[O-]`, the relative growth was 1.12 (inactive).

As for `CC(C)N1C(=O)c2ccccc2NS1(=O)=O`, the relative growth was 0.693 (inactive).

`CCCC(Cn1cncn1)c1ccc(Cl)cc1Cl` (stereo not given): the relative growth is 1.13 (inactive).

With `CC(C)N1C(=O)N(c2ccccc2)CS/C1=N\C(C)(C)C`, the relative growth is 0.913 (inactive).

Turning to `ClC1C(Cl)C(Cl)C(Cl)C(Cl)C1Cl` (stereo not given), the relative growth was 0.955 (inactive).

`CO/N=C(/C(=O)OC)c1ccccc1CO/N=C(\C)c1cccc(C(F)(F)F)c1`: the relative growth is 0.975 (inactive).

For the molecule `COP(=O)(NC(C)=O)SC` (stereo not given), the relative growth was 1.08 (inactive).

As to `CO/C=C(/C(=O)OC)c1ccccc1COc1cccc(C(F)(F)F)n1`, the relative growth was 0.98 (inactive).

Regarding `CCOP(=S)(OCC)Oc1cc(C)nc(C(C)C)n1`, the relative growth was 0.908 (inactive).

On to `CCc1cc(C)cc(CC)c1-c1c(OC(=O)C(C)(C)C)n2n(c1=O)CCOCC2`, for which the relative growth is 1.01 (inactive).

Regarding `CNC(=O)c1cc(C#N)cc(C)c1NC(=O)c1cc(Br)nn1-c1ncccc1Cl`, the relative growth is 0.896 (inactive).

In the case of `COP(N)(=O)SC` (stereo not given), the relative growth was 0.69 (inactive).

Consider `CC(C)(C)c1ccc(CSc2cnn(C(C)(C)C)c(=O)c2Cl)cc1`, for which the relative growth was 1.3 (inactive).

As for `CC(C)OC(=O)Nc1cccc(Cl)c1`, the relative growth is 1.5 (inactive).

With `C#CCOc1ccc(CCNC(=O)C(OCC#C)c2ccc(Cl)cc2)cc1OC` (stereo not given), the relative growth was 1.18 (inactive).

Regarding `CCC(=O)Nc1ccc(Cl)c(Cl)c1`, the relative growth is 0.897 (inactive).

As for `C#CCN1C(=O)COc2cc(F)c(N3C(=O)C4=C(CCCC4)C3=O)cc21`, the relative growth was 0.92 (inactive).

With `CC[C@H]1CCC[C@H](O[C@H]2CC[C@H](N(C)C)[C@@H](C)O2)[C@@H](C)C(=O)C2=C[C@@H]3[C@@H](C=C(C)[C@@H]4C[C@@H](O[C@@H]5O[C@@H](C)[C@H](OC)[C@@H](OC)[C@H]5OC)C[C@@H]34)[C@@H]2CC(=O)O1.CC[C@H]1CCC[C@H](O[C@H]2CC[C@H](N(C)C)[C@@H](C)O2)[C@@H](C)C(=O)C2=C[C@H]3[C@@H]4C[C@H](O[C@@H]5O[C@@H](C)[C@H](OC)[C@@H](OC)[C@H]5OC)C[C@H]4C=C[C@H]3C2CC(=O)O1`, the relative growth is 0.952 (inactive).

`N#Cc1sc2c(=O)c3ccccc3c(=O)c=2sc1C#N`: the relative growth is 0.62 (inactive).

`COc1cc(OC)nc(NC(=O)NS(=O)(=O)c2ncccc2C(=O)N(C)C)n1`: the relative growth was 1.09 (inactive).

With `CCC(C)(C)C(=O)OC1=C(c2ccc(Cl)cc2Cl)C(=O)OC12CCCCC2`, the relative growth was 1.13 (inactive).

On to `CCCCOC(=O)[C@H](C)Oc1ccc(Oc2ccc(C#N)cc2F)cc1`, for which the relative growth was 0.961 (inactive).

Consider `Cc1cc(C(C#N)c2ccc(Cl)cc2)c(Cl)cc1NC(=O)c1cc(I)cc(I)c1O` (stereo not given), for which the relative growth is 0.0215 (active).

As to `CS(=O)(=O)NC(=O)c1cc(Oc2ccc(C(F)(F)F)cc2Cl)ccc1[N+](=O)[O-]`, the relative growth is 0.908 (inactive).

In the case of `CNC(=O)Oc1cccc2ccccc12`, the relative growth was 1.1 (inactive).

With `Nc1c([N+](=O)[O-])ccc(Oc2ccccc2)c1Cl`, the relative growth is 0.792 (inactive).

Take `COC(=O)c1ccccc1S(=O)(=O)NC(=O)Nc1nc(C)nc(OC)n1`: the relative growth is 1.2 (inactive).

On to `CCCCc1c(C)nc(NCC)nc1OS(=O)(=O)N(C)C`, for which the relative growth is 0.861 (inactive).

For `N#CC(CCc1ccc(Cl)cc1)(Cn1cncn1)c1ccccc1` (stereo not given), the relative growth was 0.805 (inactive).

As for `CCc1cnc(C2=NC(C)(C(C)C)C(=O)N2)c(C(=O)O)c1` (stereo not given), the relative growth was 1.06 (inactive).

As to `CCSC(C)CC1CC(=O)C(/C(CC)=N/OC/C=C/Cl)=C(O)C1` (mixture of isomers), the relative growth was 1.27 (inactive).

As for `CC(C)(C)[C@@H](O)[C@H](Oc1ccc(Cl)cc1)n1cncn1`, the relative growth was 1.06 (inactive).

For `CSc1nnc(C(C)(C)C)c(=O)n1N`, the relative growth was 1.38 (inactive).

Turning to `CC[C@H](C)[C@H]1O[C@]2(C=C[C@@H]1C)C[C@@H]1C[C@@H](C/C=C(\C)[C@@H](O[C@H]3C[C@H](OC)[C@@H](O[C@H]4C[C@H](OC)[C@@H](O)[C@H](C)O4)[C@H](C)O3)[C@@H](C)/C=C/C=C3\CO[C@@H]4[C@H](O)C(C)=C[C@@H](C(=O)O1)[C@]34O)O2.CO[C@H]1C[C@H](O[C@H]2[C@H](C)O[C@@H](O[C@@H]3/C(C)=C/C[C@@H]4C[C@@H](C[C@]5(C=C[C@H](C)[C@@H](C(C)C)O5)O4)OC(=O)[C@@H]4C=C(C)[C@@H](O)[C@H]5OC/C(=C\C=C\[C@@H]3C)[C@]54O)C[C@@H]2OC)O[C@@H](C)[C@@H]1O`, the relative growth was 0.726 (inactive).

`COc1cc(C)c(C(=O)c2c(OC)ccc(Br)c2C)c(OC)c1OC`: the relative growth was 1.4 (inactive).

With `CO/C=C(/C(=O)OC)c1ccccc1Oc1cc(Oc2ccccc2C#N)ncn1`, the relative growth was 1.27 (inactive).

On to `CC(COc1ccc(Oc2ccccc2)cc1)Oc1ccccn1` (stereo not given), for which the relative growth was 1.38 (inactive).

Turning to `CC(C)(C)C(O)(CCc1ccc(Cl)cc1)Cn1cncn1` (stereo not given), the relative growth is 0.864 (inactive).

On to `CCCSP(=O)(OCC)Oc1ccc(Br)cc1Cl` (stereo not given), for which the relative growth was 0.842 (inactive).

For `CCc1cccc(C)c1N(C(=O)CCl)[C@@H](C)COC`, the relative growth is 1.04 (inactive).
